The list is not random: actives were taken first. Their share in the collection is about 8%.
KB-3-1 tox: kills parental KB-3-1 adenocarcinoma cells | KB-3-1 viability, CellTiter-Glo ATP luminescence, 72 h | Potency, µM (doses to about 46.1 µM), actives largely listed as cytotoxic | 400,000 tested, 1.4% active; further: on the % scale 0 is the no-effect control and ±100 the full control effect; nearly all actives have a fitted effect of over 60% in size
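Cytotoxicity measured as CellTiter-Glo luminescence after 72 h at 37 C. Compound titrations were pinned onto drug-naive KB-3-1 parental adenocarcinoma cells grown in DMEM with 10% FBS, and normalized data fitted to concentration-response curves.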
HT1080 IDH1KD tx: toxicity to HT-1080 IDH1 knockdown cells (counter line). Potency, µM (titrated, usually from 46.1 µM), for inactives: at the highest dose activity, negative = toxicity, most hits filed as cytotoxic. HT-1080 IDH1 knockdown viability, ATP luminescence, 48 h. 360,000 tested, 2% active;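 further: 0% = DMSO wells and -100% = cell-free medium wells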
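Viability of IDH1-knockdown HT-1080 fibrosarcoma cells was assessed by CellTiter-Glo after 48 h at 37 °C with titrated compound; concentration-effect curves were classified by fit quality and response size.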
MCF10A rereplic: induces DNA re-replication in MCF 10a normal breast cells; Potency, µM (doses to about 46.1 µM), for the others: top-dose activity, positive = re-replication, actives largely listed as activators; 350,000 tested, 2.9% active; AID 624296; MCF 10A DNA re-replication, Hoechst nuclear intensity, 48 h; further: % of control where 0% means no effect; nearly all actives have a fitted effect of over 50% in size
KB-V1 MDR tox: kills drug-selected multidrug resistant KB-V1 cells | Potency, µM (titrated, usually from 46.1 µM), actives largely listed as cytotoxic | 400,000 tested, 3.4% active | KB-V1 MDR cells viability, CellTiter-Glo, 72 h; further: on the % scale 0 is the no-effect control and ±100 the full control effect; nearly all actives have a fitted effect of over 60% in size
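Cells of the MDR subline KB-V1 are plated, dosed with compound at multiple concentrations, and incubated 72 h at 37 degrees C; CellTiter-Glo is then added and luminescence read after 10 min.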
HT1080NT lethal: kills 2HG-producing HT-1080-NT fibrosarcoma cells; Potency, µM (top dose mostly 46.1 µM), for the others: at the highest dose activity, negative = less viability, actives largely listed as cytotoxic; AID 686970; 360,000 tested, 1.6% active; HT-1080-NT fibrosarcoma viability, CellTiter-Glo ATP luminescence, 48 h;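 further: NT is the 2HG producing partner of a matched IDH1 knockdown line; 0% = DMSO-treated cells and -100% = media-only wells without cells; nearly all actives have a fitted effect of over 55% in size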
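Fibrosarcoma NT cells, 750 per well in 5% FBS RPMI, were exposed to compound for 48 hours. Viability: CellTiter-Glo luminescence.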
SW480 rerep: DNA re-replication induction in SW480 cells; SW480 DNA re-replication, Hoechst DNA content imaging, 48 h; Potency, µM (top dose mostly 46.1 µM), for the others: top-dose re-replication activation, hits mostly activators; 340,000 tested, 1.8% active; further: % of control where 0% means no effect; nearly all actives have a fitted effect of over 55% in size
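Quantitative HTS format with DMSO vehicle controls; 48 hr drug incubation at 37 C, then 40 min Hoechst staining and scanning imager measurement at 405 nm excitation.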
* = called active by the depositor; i = inactive; ? = inconclusive; . = not tested or not shown; [ ] = dose if it differs, or a comment. The call rests on the fitted dose curve; in most records, active means well fitted curve in the direction sought with a large enough effect; inconclusive means small, poorly fitted or top-dose-only effect, or another doubt; inactive means no such curve, though single readings can be large; an effect the other way counts as inactive or inconclusive. Potency means the concentration at half of the fitted maximal effect.

SMILES | KB-3-1 tox | HT1080 IDH1KD tx | MCF10A rereplic | KB-V1 MDR tox | HT1080NT lethal | SW480 rerep
NS(=O)(=O)c1ccc(NC(=O)COC(=O)c2ccc([N+](=O)[O-])s2)cc1 | i | 2.1% | 3.6% | i | -2.1% | 16.4µM*
Cc1ccc(CS/C(Nc2ccccc2C)=C(\C#N)C(=O)NCc2ccco2)c(C)c1 | ? | -14.1% | ? | 14.6µM* | -10.5% | 13.9%
O=C(Nc1cc2c(=O)n(-c3ccc(Oc4ccccc4)cc3)ccc2oc1=O)c1ccccc1 | i | 4.2% | 5.17µM* | i | 14.5% | ?
Cc1ccc(Cn2c(=O)n(-c3ccc(C)c(C)c3)c(=O)c3c(C)c(C)sc32)cc1 | i | . | . | ? | . | .
COc1ccc(C(OCC(O)CNC(C)c2ccccc2)c2ccc(OC)cc2)cc1 (stereo not given) | i | 20.6µM* | ? | ? | ? | ?
COc1ccc(N2CC(NC(=O)COc3ccc4ccccc4c3)CC2=O)cc1OC (stereo not given) | i | . | . | i | . | .
COc1ccc(-n2c(SCC(=O)Nc3cccc(C(=O)O)c3)nnc2-c2ccco2)cc1 | i | 14.6% | -7.3% | i | 16.0% | -14.1%
COc1ccc(S(=O)(=O)N2CCN(C)CC2)cc1 | i | 1.2% | 4.9% | i | 0.6% | ?
Cc1ccc(-c2nnc(N3CCCCCC3)c3ccccc23)cc1 | 23.1µM* | 0.5% | ? | ? | -8.1% | 9.5%
Cc1ccc(Cl)cc1N1CCN(C(=O)c2sc3nc4n(c(=O)c3c2C)CCC4)CC1 | i | . | . | i | . | .
CCOc1ccc(CN2CCN(Cc3cc4ccccc4[nH]3)CC2CCO)cc1 (stereo not given) | ? | -13.6% | 23.1µM* | i | -2.5% | ?
Cc1ccc2c(c1)N(CC(=O)N1CCCc3ccccc31)C(=O)CO2 | i | -5.2% | 6.6% | 11.6µM* | -7.9% | 6.2%
COc1ccc(S(=O)(=O)Oc2ccc3ccccc3c2)cc1 | ? | -6.4% | ? | 16.4µM* | -21.4% | ?
Cc1nn(C)cc1C(C(=O)NC1CCCCC1)N(C(=O)Cc1cccs1)c1ccc(C(C)C)cc1 (stereo not given) | ? | ? | ? | 2.91µM* | ? | 5.7%
COc1ccc(C(=O)OCC(=O)NC(=O)NC2CCCC2)cc1OC | i | 1.9% | -4.9% | ? | 13.2%[9.24 µM] | 12.9%
CCC(=O)Oc1ccc2ccccc2c1CNC(=O)c1ccccc1 | ? | 0.4% | ? | 14.6µM* | -10.2% | -41.3%
Cc1ccccc1-c1cc(C(=O)NCc2cccc(Br)c2)n(CC2CC(c3cccnc3)=NO2)n1 (stereo not given) | i | -2.9% | ? | ? | -5.8% | 0.7%
Cc1c(C2(c3cc(C(C)C)c(O)c(Br)c3C)OS(=O)(=O)c3ccccc32)cc(C(C)C)c(O)c1Br | i | . | . | i | . | .
Cn1c(SCC(=O)NC(C)(C)C)nnc1-c1ccc(C(C)(C)C)cc1 | i | -1.3% | -4.1% | 20.6µM* | -10.6% | -1.7%
COc1ccc(C)cc1NC(=O)C1CCN(S(=O)(=O)c2ccc3[nH]c4c(c3c2)CCCCC4)CC1 | i | . | . | i | . | .
Cc1ccccc1-c1nnc(NC(=O)Nc2ccc3ccccc3c2)s1 | ? | . | . | i | . | .
Cc1ccc(C(=O)O/N=C(\N)Cc2ccc([N+](=O)[O-])cc2)c(Cl)c1 | ? | -1.7% | 18.4µM* | i | -4.3% | ?
Cc1ccc(/C=N/N2CCN(c3ccccn3)CC2)cc1 | i | 14.0% | -0.1% | i | 10.7% | -4.1%
COc1cc(F)ccc1S(=O)(=O)N1CCN(C23CC4CC(CC(C4)C2)C3)CC1 | ? | -9.9% | 2.9% | i | -0.7% | -0.4%
Cc1cc(C)c(C)c(S(=O)(=O)N2CCC(C(=O)N3CCCC3)CC2)c1C | i | -13.7% | 10.6% | i | -6.1% | 13.8%
SMILES | KB-3-1 tox | HT1080 IDH1KD tx | MCF10A rereplic | KB-V1 MDR tox | HT1080NT lethal | SW480 rerep
CCOC(=O)C1CCN(C(=O)CCS(=O)(=O)Cc2ccccc2)CC1 | i | 7.5% | 2.9% | i | 9.0% | -1.1%
Cc1nc2n(c(=O)c1CCN1CCC(c3noc4cc(F)ccc34)CC1)CCC[C@H]2O | i | . | . | i | . | .
COc1cccc(-c2nc(-c3ccccn3)no2)c1 | ? | ? | -3.8% | ? | ? | -7.7%
CCOC(=O)c1c(NC(=O)CN2C(=O)c3ccccc3C2=O)sc(Cc2ccc3c(c2)OCO3)c1C | i | 3.3% | 11.5% | i | 19.3% | -0.5%
CCc1ccc(C(=O)C[n+]2cccc3cc(OC)ccc32)cc1 | 13µM* | -16.2% | -2.4% | i | -17.1% | -0.4%
Cc1cc(C(=O)OCC(=O)N2CC(=O)Nc3ccccc32)c(C)n1-c1ccc(F)cc1 | ? | -3.6% | 13.1% | 16.4µM* | -0.6% | -1.7%
Cc1nc(N2CCN(S(=O)(=O)c3cccc4nonc34)CC2)c2c3c(sc2n1)CCCC3 | i | 18.6%[9.24 µM] | 18.4µM* | i | 5.8% | 0.7%
O=Cc1sc(=O)n(Cc2cccc(C(=O)O)c2)c1Cl | i | 15.5% | 29.1µM* | i | 8.2% | 3.8%
COc1cc(C(CCN2CCCC(C)C2)c2c(OC)cc(OC)c3c(-c4ccccc4)cc(=O)oc23)cc(OC)c1OC (stereo not given) | ? | ? | 18.9% | i | 18.4µM* | 12.6%
Cc1ccc2nc(-c3ccc(NC(=O)CN4CCN(c5ccccn5)CC4)cc3)sc2c1 | i | -8.4% | 13µM* | i | -11.2% | ?
CCCCC(=O)NC(c1ccc(OC)cc1)c1ccc2cccnc2c1O (stereo not given) | ? | ? | . | i | ? | .
CCCCN(Cc1cc2ccccc2[nH]c1=O)C(=O)c1cccc(Cl)c1 | i | . | . | i | . | .
CC(C)c1nc2ccccc2n1CC(O)COC1CCCCC1 (stereo not given) | i | 0.1% | 1.6% | ? | 1.3% | 0.0%
Cc1cc(C)cc(-n2c(SCC(=O)N3CCc4ccccc43)nc3c([nH]c4ccccc43)c2=O)c1 | i | . | . | i | . | .
O=C(CN1CCN(Cc2ccc(Cl)cc2)C1=O)NCCCN1CCN(c2ccc(F)cc2)CC1 | ? | 15.8µM* | ? | i | ? | ?
O=c1cc(Nc2ccc3c(c2)OCO3)[nH]c(=O)n1-c1ccc(Br)cc1 | i | 35.5µM* | -1.2% | ? | ? | -3.1%
O=C(CCS(=O)(=O)Cc1ccccc1)N1CCN(Cc2ccccc2)CC1 | i | ? | 10.3µM* | ? | 18.7% | -5.9%
Cc1ccc(OCC(=O)N2N=C(C(F)(F)F)CC2(O)C(C)(C)C)cc1C (stereo not given) | i | -23.9% | 8.2µM* | 18.4µM* | -20.3% | ?

Bioassay records: PubChem, National Center for Advancing Translational Sciences (NCATS)
